Assay outcomes deposited in PubChem BioAssay by several laboratories.
Mac1 fbg enh: enhancers of human CD11b/CD18 binding to fibrinogen | P05107+P11215 | K562 CD11b/CD18 adhesion to fibrinogen, ATPlite luminescence | activation, % at 10 µM | 93,000 compounds, 0.07% hits | AID 1499;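 active means 10 µM primary screen giving 50% or more activity, confirmed by 40% or more on retest at that dose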
Pyk2 oligo antag: antagonists of human Pyk2 oligomerization. Q293 cells, Pyk2 FERM NanoBiT luminescence; active compounds read low. z-score (the deposit names both 25 µM and 10 µM). 99,000 compounds, 0.83% hits. AID 1347419;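 active means Z-score of -3 or lower, scaled per plate to the spread of control and sample wells; inactive means z-score above -3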;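 further: negative z-score means lost luminescence so less FERM oligomerization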
Target sequence (Q14289 whole entry, looked up): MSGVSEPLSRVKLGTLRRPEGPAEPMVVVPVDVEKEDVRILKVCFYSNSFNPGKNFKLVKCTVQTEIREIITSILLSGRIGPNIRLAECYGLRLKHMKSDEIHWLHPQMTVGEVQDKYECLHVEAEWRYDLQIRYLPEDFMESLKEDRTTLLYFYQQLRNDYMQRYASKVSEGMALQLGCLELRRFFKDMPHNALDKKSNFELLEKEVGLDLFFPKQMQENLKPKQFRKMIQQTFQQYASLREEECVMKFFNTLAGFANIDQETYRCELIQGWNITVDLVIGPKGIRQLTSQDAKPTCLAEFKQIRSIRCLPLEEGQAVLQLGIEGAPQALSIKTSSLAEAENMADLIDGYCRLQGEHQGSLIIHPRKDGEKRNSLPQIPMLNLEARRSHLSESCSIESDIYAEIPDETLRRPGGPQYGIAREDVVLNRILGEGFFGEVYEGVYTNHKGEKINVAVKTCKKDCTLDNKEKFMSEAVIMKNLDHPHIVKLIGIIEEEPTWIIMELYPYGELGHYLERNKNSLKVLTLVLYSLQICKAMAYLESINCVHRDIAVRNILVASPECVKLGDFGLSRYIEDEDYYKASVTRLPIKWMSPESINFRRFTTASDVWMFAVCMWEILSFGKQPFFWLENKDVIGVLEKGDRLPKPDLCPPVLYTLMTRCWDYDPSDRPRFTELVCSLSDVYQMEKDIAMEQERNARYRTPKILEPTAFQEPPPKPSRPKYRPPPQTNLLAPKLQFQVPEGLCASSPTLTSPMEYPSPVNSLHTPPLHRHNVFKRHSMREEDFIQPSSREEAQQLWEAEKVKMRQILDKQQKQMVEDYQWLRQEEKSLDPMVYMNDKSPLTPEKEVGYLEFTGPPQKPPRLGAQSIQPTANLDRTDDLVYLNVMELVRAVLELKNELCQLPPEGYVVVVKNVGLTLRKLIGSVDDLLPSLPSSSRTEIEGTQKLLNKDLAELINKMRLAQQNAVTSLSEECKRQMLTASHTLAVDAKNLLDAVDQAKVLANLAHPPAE
MRP-1 activ: MRP-1 activation; H69AR cells + doxorubicin, viability rescue, CellTiter-Glo; 140,000 compounds, 0.61% hits; viability increase, % at 10 µM;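 active means viability gain under doxorubicin at or above a set limit, the compound median plus 3 SD, cut at about 4.7% in these data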;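 further: MRP-1 overexpressing cells given doxorubicin 25 µM after compound pretreatment; 18-22 h compound pretreatment then 72 h with doxorubicin before readout; 0% = doxorubicin-only wells and 100% = vehicle-treated cells without doxorubicin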
CD11b adhes inh: CD11b/CD18-fibrinogen binding inhibition | P05107+P11215 | inhibition, % at 10 µM | K562 CD11b/CD18 adhesion to fibrinogen, ATPlite luminescence; Mn2+ added to activate the integrin | AID 1497 | 93,000 compounds, 0.54% hits;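 active means primary inhibition of 50% or more at 10 µM, then 40% or more on retest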
MRP reversal: reverses drug resistance mediated by MRP; 85,000 compounds, 0.04% hits; differential viability (reversal), % at 10 µM; H69AR cells + 2 uM doxorubicin, CellTiter-Glo, 72 h;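 active means viability drop by adding the cancer drug above about 55%, with treated viability meeting a 40% cutoff, limit read from the data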;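 further: viability without doxorubicin minus viability with 2 µM doxorubicin for each compound; larger differential means the compound sensitizes cells more to doxorubicin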
Cav32 inh: blocks human Cav3.2 T-type calcium channel; 100,000 compounds, 4% hits; B-score at 10 µM; Cav3.2-expressing cells, Fluo-4 calcium fluorescence FDSS; active compounds read low;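 active means single-dose well whose peak fluorescence ratio is a statistical outlier from its plate by either plate-standardised score or position-corrected B-score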
An asterisk follows results filed as active; · = no result given. The list is not random: actives were taken first. Their share in the collection is about 4.1%.

SMILES | Mac1 fbg enh | Pyk2 oligo antag | MRP-1 activ | CD11b adhes inh | MRP reversal | Cav32 inh
CCOC(=O)c1c(NC(=O)CN2CCCCC2)sc2c1CCN(C(=O)OCC)C2 | · | -1.2 | -5 | · | 7 | -2.8
O=C(CSCc1cccc(Br)c1)N/N=C/c1ccc2c(c1)OCO2 | · | 0.62 | -2 | · | · | -5.4*
COc1cc2c3nnc(-c4ccc(F)cc4)c-3cn(Cc3cccc(C)c3)c2cc1OC | -2 | · | -4 | 3 | 0 | -3.6*
FC(F)(F)C(Oc1nc(NC2CCCCC2)nc(N2CCOCC2)n1)C(F)(F)F | -9 | 0.14 | -3 | 14 | 12 | -4.9*
COC(=O)C1=C(O)/C(=C\c2sccc2C)N=C1C | 2 | · | 0 | -24 | · | ·
CCC(COC(=O)Nc1cccc(C)c1)NC(=O)OCC(C)C (stereo unspecified) | -3 | 0.83 | 1 | 1 | 11 | -4.7*
O=C(c1cc(C2CC2)nc2ccc(Br)cc12)N1N=C(C(F)F)CC1(O)C(F)F (stereo unspecified) | · | -3.3* | -7 | · | -16 | -7.5*
O=C(CSc1nc(O)c(C2CCCCC2)c(=O)[nH]1)Nc1ccc(Cl)cc1 | -1 | -1.4 | 0 | -7 | · | -7.8*
Cc1ccc2nc(SCC(=O)Nc3cc(C(F)(F)F)ccc3N3CCOCC3)[nH]c2c1 | 0 | -3.5* | -2 | -33 | -18 | -1.1
CC1Cc2nc(SCC(=O)c3ccccc3)n(Cc3ccccc3)c(=O)c2S1 (stereo unspecified) | 3 | · | -1 | -11 | 25 | -6.3*
O=C(NCc1ccc2c(c1)OCO2)C1CC(c2ccccc2O)=NO1 (stereo unspecified) | -5 | 0.31 | 0 | 25 | 9 | -3.2
O=C(CCn1c(=O)oc2ccccc21)N1CCN(c2ccccc2Cl)CC1 | · | 0.22 | -4 | · | -27 | -4*
CC(C)NS(=O)(=O)c1ccc(OCC(=O)Nc2cccc3ccccc23)cc1 | 2 | 0.46 | -1 | -34 | 17 | -3.6*
Cn1c(/C(C#N)=C/c2ccc(-c3ccc(S(N)(=O)=O)cc3)o2)nc2ccccc21 | · | -2.5 | 1 | · | · | ·
O=C1CC(O)(C(F)(F)F)Oc2c1ccc1ccccc21 (stereo unspecified) | -7 | -1.2 | -2 | 90* | -3 | -4.3*
Cc1cc(C)cc(NC(=O)CCn2ccnc2C)c1 | -2 | 0.91 | -3 | 2 | -8 | -0.11
COc1ccc(S(=O)(=O)N2CCC(n3cnc4cc(C(F)(F)F)ccc43)CC2)cc1 | 4 | 0.09 | -3 | 4 | -4 | -6.2*
Cc1cc(C)c(OC2(c3ccccc3)OC(=O)c3ccccc32)c(C)c1 (stereo unspecified) | · | -0.23 | 1 | · | · | -3.7
C=CCn1c(NC(=O)c2ccco2)c(S(=O)(=O)c2ccccc2)c2nc3ccccc3nc21 | -1 | · | · | 0 | 13 | ·
O=C1c2cccc3c(O)ccc(c23)C(=O)N1Cc1ccccc1 | -3 | -0.09 | 0 | 66* | · | -10*
O=C(COc1ccccc1)NNC(=S)NC(=O)c1ccc(Cl)cc1Cl | · | · | -5 | · | -15 | -4.1*
On1c2c(c3c4nonc4ccc31)CCCC2 | · | · | 1 | · | 4 | -5.8*
Cc1ccc(C(=O)N/N=C/c2nc3ccccc3n2C)cc1 | -1 | -0.59 | -3 | -1 | · | -0.83
O=C(CCC(=O)N(CC(=O)NC1CCCCC1)c1ccc2c(c1)OCO2)Nc1ccccn1 | 1 | -0.23 | -4 | 10 | 16 | -5.7*
CC(=O)Nc1cccc(NC(=O)CSc2nnc(Cc3cccn3C)n2-c2ccc(F)cc2)c1 | 5 | 0.64 | -2 | -16 | · | -0.97
SMILES | Mac1 fbg enh | Pyk2 oligo antag | MRP-1 activ | CD11b adhes inh | MRP reversal | Cav32 inh
COc1ccc(S(=O)(=O)Nc2cc(C)ccc2OC)cc1C | -3 | -1.8 | -2 | 10 | -29 | -7.7*
COc1ccc(C2CC2/C(C)=N/OC(=O)c2cccs2)cc1 (stereo unspecified) | -1 | 1.4 | -2 | -10 | -6 | -0.62
Cc1cccc(NS(=O)(=O)c2ccc(C3CCCCC3)cc2)n1 | -1 | -1.1 | -2 | 29 | 12 | -3.5
Cc1cc(C)n2nc(C(=O)Nc3nnc(C4CC4)s3)nc2n1 | -3 | 0.18 | 5.2* | 13 | 8 | -0.63
CC(NC(=O)CCCCCN1C(=O)c2ccccc2C1=O)c1ccc2c(c1)CCCC2 (stereo unspecified) | 19 | 0.33 | -1 | 12 | · | -3.7*
Cc1cc(C(=O)COC(=O)c2ccc3c(c2)OCO3)c(C)n1Cc1cccs1 | -3 | 0.54 | 5.6* | 17 | 4 | -0.65
Cc1ccc(-c2noc(-c3ccccc3Br)n2)cc1 | -5 | -0.99 | -4 | 72 | -2 | -0.77
COCc1cc(C)nc(N2CCNCC2)c1C#N | 1 | 1.3 | 0 | 1 | -13 | 0.55
Cc1ccc(C)c(S(=O)(=O)Nc2ccc3scnc3c2)c1 | -3 | -1.4 | -3 | 10 | -26 | -4.6*
Cc1cc(C)nc(N2CCC(CNC(=O)CCc3ccccc3)CC2)n1 | 6 | 1.1 | -1 | 2 | 7 | -0.038
Cc1ccc(Nc2nc(N)nc(CN3CCc4ccccc4C3)n2)cc1 | 0 | -0.55 | 0 | -10 | -13 | -0.6
O=C(NCCSCc1ccco1)Nc1ccc(Cl)cc1 | -4 | 1.8 | -1 | 5 | 12 | ·
CCOC(=O)/C(=C/Nc1ccccc1)[N+](=O)[O-] | -1 | -0.23 | -2 | 4 | -11 | 0.19
O=S(=O)(Nc1nc2ccccc2nc1N1CCN(c2ccccc2F)CC1)c1ccc(Cl)cc1 | -7 | -2.3 | 1 | 93 | -8 | -5.7*
Cc1sccc1C1C(C#N)=C(N)SC(N)=C1C#N | -2 | · | -1 | 0 | -7 | ·
Cc1cc(Cl)ccc1NC(=O)CN1CCC(C(O)(c2ccccc2)c2ccccc2)CC1 | · | -0.95 | -6 | · | · | -4.3*
O=C1CC(c2ccco2)CC(O)=C1C=NCCN1CCN(C(=O)Nc2ccc(Cl)cc2)CC1 (stereo unspecified) | · | · | 1 | · | · | ·
COc1ccccc1NC(=O)Cc1c(F)cccc1Cl | 0 | · | 0 | -1 | · | ·
CCOc1ccccc1C(=O)Nc1cc(Cl)ccc1O | 0 | -3.7* | -2 | -3 | -5 | 0.22
COc1ccc(S(=O)(=O)NCCSc2ccccc2)cc1OC | -3 | -1.1 | -4 | -12 | 7 | -1.4
